Results reported in ChEMBL document CHEMBL4513216, “Probing the Open Global Health Chemical Diversity Library for Multistage-Active Starting Points for Next-Generation Antimalarials” (ACS Infect Dis, 2020).
Screen size: about 69,000 compounds; about 8,600 (12%) showed an effect of 50% or more. The list comes from a sample in which strong results are over-represented; it also holds similar structures and randomly drawn compounds.

Each molecule was assayed on Plasmodium berghei (assay: Screen against P. berghei liver stage (PbLuc), transformed with Luciferase, at 10uM). Conditions: tested at 10 uM.
Assay type: functional, HepG2

| Structure (SMILES) | INHIBITION [%] |
| --- | --- |
| O=C(CC(SC1CCCCC1)C(=O)O)c1ccc(Cl)cc1 (stereo unspecified) | 6.83 |
| Cc1cc(N2CCC(O)(CN(C)C(=O)CCCN)C2)c2cnccc2n1 (stereo unspecified) | -16.8 |
| Cc1cc(Cl)ccc1S(=O)(=O)NCC(C)N1CCN(C)CC1 (stereo unspecified) | 68.3 |
| CCc1nnc(C(C)N2CCc3cncnc3C2)o1 (stereo unspecified) | 2.43 |
| Cc1nc(C)n(CCNS(=O)(=O)NCc2ccccc2)n1 | 49.9 |
| Cc1noc(CS(=O)(=O)C/C=C/c2ccccc2)n1 | 60.2 |
| O=C(Nc1cnn(Cc2ccc(Cl)cc2)c1)N1CCCC1CO (stereo unspecified) | -31.1 |
| c1ccc2nc(N3CCOC(Cn4cncn4)C3)cnc2c1 (stereo unspecified) | -44.3 |
| CC(=O)N1CCc2nc(-c3ccccc3)nc(NC(C)C)c2CC1 | 59.3 |
| Cc1ncsc1-c1nnc(C2CCN(Cc3ccc(Cl)cc3)CC2)o1 | 76.8 |
| CCCC1CCN(C(=O)c2coc(COc3ccc(OC)cc3)n2)C1 (stereo unspecified) | 19.5 |
| NC(=O)C(NC(=O)COC1CCCC1)c1ccccc1 (stereo unspecified) | 45.3 |
| Cc1ccnc(C2COCCN2C)n1 (stereo unspecified) | 8.905 |
| Cc1nnc(SCc2cc(=O)n3c4c(sc3n2)CCCC4)[nH]1 | 25.8 |
| COC(=O)CN(C(=O)c1ccc(Cl)cn1)c1cccc(F)c1 | 33.1 |
| CC1CN(Cc2nnsc2Cl)CCN1c1nccs1 (stereo unspecified) | 20.2 |
| Cc1noc(C)c1C(=O)NCC(c1ccc(F)cc1)N(C)C (stereo unspecified) | 23.4 |
| CN(C)c1nc2c(c(N3CCC(O)CC3)n1)CN(CC1CCOC1)CC2 (stereo unspecified) | 60.1 |
| O=C(CSCC1CC1)N1C[C@H]2CC[C@@H](C1)N(Cc1ccccn1)C2=O | 17 |
| O=C(c1cccc(-c2ncc[nH]2)c1)N1CC[C@H](CO)[C@@H](O)C1 | -12.1 |
| NC(=O)COc1ccc(CNCc2ccc(F)c(F)c2)cc1 | -33.2 |
| CC(C)CN1CCC(NC(=O)c2ccc(F)cc2Cl)CC1 | -23.4 |

| Structure (SMILES) | INHIBITION [%] |
| --- | --- |
| COCC(=O)N1CC[C@@H]2O[C@@H](C)C[C@H]2C1 | 10.1 |
| Cn1cc(C(=O)Nc2ccc(CC(=O)NC3CC3)cc2)nn1 | 11.3 |
| COc1ccc(CCNC(=O)C(C)Nc2cccc(C)c2C)cc1 (stereo unspecified) | 20.9 |
| CNC(=O)[C@@H]1C[C@H]2CN(C(=O)c3ccco3)C[C@H]2N1C(C)C | 16.4 |
| Cc1cnc2c(S(=O)(=O)N(C)C3CCS(=O)(=O)C3)cccc2c1 (stereo unspecified) | 22.3 |
| CCOc1cccc(C(=O)Nc2ccncc2)c1 | 50.3 |
| COc1ccc(CN)c(OC(F)F)c1 | 48.9 |
| CC(c1ccon1)N(C)C(=O)C1CCN(C(=O)C2CC2)CC1 (stereo unspecified) | 34 |
| CC(C)CNc1nc2c(cc1C(=O)NCC1CC1)CCNCC2 | 94.5 |
| CC(=O)N1CC[C@H]2[C@H](C[C@@H](CN3CCCC3)N2c2nccs2)C1 | 0.71 |
| c1cncc(O[C@H]2COCCN(CC3CC3)C2)c1 | 12.4 |
| Cc1nc(CN2CCCC(CCc3ccc(F)cc3F)C2)c[nH]1 (stereo unspecified) | 33.5 |
| N#Cc1cc2c(nc1O)CCCCC2 | 23.4 |
| CC(C)C(N)C1=NC(=C2N=CN=N2)NO1 (stereo unspecified) | 8.11 |
| CC(C)n1cnnc1CN(C)C(=O)C1CCCN(CC(N)=O)C1 (stereo unspecified) | 4.25 |
| CN(C)C[C@@H]1CN(C(=O)c2cc(-c3ccccc3)n[nH]2)C[C@@H]1CO | 43.9 |
| Cc1cc2nc(SCC(=O)NC(C)C)n(Cc3ccco3)c(O)c-2n1 | 12.6 |
| CC(C)CC(CO)NC(=O)NCc1csc(N(C)C)n1 (stereo unspecified) | -5.1 |
| COc1ccccc1CN1CCCC2(Cc3ccccc3CNC2=O)C1 (stereo unspecified) | 11 |
| CN(C)C[C@@H]1C[C@@H]2CN(C(=O)c3ccoc3)CC[C@@H]2N1CC1CC1 | 25.7 |
| O=C(COc1cccc(F)c1)N1C[C@@H](O)[C@H](N2CCOCC2)C1 | 32.3 |
| Cc1ncc(CNCC(C)O)c2cc(C(=O)c3ccc(Br)cc3)oc12 (stereo unspecified) | 50.5 |

| Structure (SMILES) | INHIBITION [%] |
| --- | --- |
| c1ccc(Cn2cccn2)c(CNCC2CNc3ccnn3C2)c1 (stereo unspecified) | 45.8 |
| O=C(NCC1CC1)c1ccc(NC(=O)c2ccco2)cc1 | -64.3 |
| Cc1nc(C)n(CCCNC(=O)C(C)n2ccnc2C(C)C)n1 (stereo unspecified) | -129 |
| COc1cccc(COCC(=O)NC(C)c2nnc3n2CCC3)c1 (stereo unspecified) | -0.613 |
| Cc1nc(CN(C)CC(c2cccs2)N2CCOCC2)no1 (stereo unspecified) | 15.3 |
| CN1CCC(Cc2nc(-c3ccnn3C)n(Cc3ccccc3)n2)CC1 | 64.6 |
| O=S(=O)(c1cc(F)cc(F)c1)N1CCC(Oc2ccc(Cl)cn2)CC1 | 35.8 |
| CC(C)c1cc(NC(=O)CN2CCCC2Cn2cccn2)on1 (stereo unspecified) | 19.5 |
| CC(NC(=O)NCCCN(C)S(C)(=O)=O)c1cccc(Cl)c1 (stereo unspecified) | -15.8 |
| CC(C)c1n[nH]c(C(=O)Nc2ccncc2)c1Br | 77.6 |
| COCCNC(=O)[C@H]1C[C@H]2OCC[C@H]2N(Cc2ccoc2)C1 | 31.1 |
| CCc1nc(CNC(C)(CO)C2CCCCC2)no1 (stereo unspecified) | 37.4 |
| Cc1nc[nH]c1C(=O)N1CCCC2(CN(C)C(=O)O2)C1 (stereo unspecified) | 3.69 |
| c1cncc(CN2Cc3nccn3CC(Cn3cncn3)C2)c1 (stereo unspecified) | 5.41 |
| O=C(CC1=CCCCC1)N1CCC(Cn2cc(CCO)nn2)CC1 | 58.5 |
| CC(C)c1nnc2n1CC(CNCc1nc3ccccc3o1)CC2 (stereo unspecified) | 13 |
| Cc1ccc(CN(C)CC2(O)CCCN(C)C2)o1 (stereo unspecified) | -12.7 |
| Cc1nc(C)n(CC2CCCN(CCC(=O)NC3CCCCC3)C2)n1 (stereo unspecified) | -4.16 |
| O=C([C@@H]1CC[C@@H]2[C@@H](CCN2CCOCc2ccccc2)O1)N1CCCC1 | 32.1 |
| O=C(c1cocn1)N1C[C@@H]2COC[C@]2(COc2cccnc2)C1 | 43.9 |
| Cc1cc(N(C)C)nc(C2COCCN2Cc2nccn2C)n1 (stereo unspecified) | 20.6 |
| O=C(Nc1ccc(CC(=O)N2CCSCC2)cc1)NC1CC1 | 53.8 |

| Structure (SMILES) | INHIBITION [%] |
| --- | --- |
| Cc1ccc(CN2CCN(Cc3ccncc3)[C@@H]3CS(=O)(=O)C[C@@H]32)cc1 | 36.7 |
| CN(C(=O)CN1CCc2nn(C)c(=O)cc2C1)c1nccs1 | 29 |
| COc1ccccc1OCCc1cc(C2CCNC2)n[nH]1 (stereo unspecified) | 41.2 |
| Cc1ccc2nc(C)cc(C(=O)N3C[C@H]4CCC[C@@]4(CO)C3)c2c1 | 75.7 |
| Cc1csc2c(C3CCN(CCOc4ccccc4F)CC3)nc(C)n12 | 54 |
| CCCc1cc(C(=O)N2C[C@H]3CCC[C@@]3(CO)C2)[nH]n1 | 21.9 |
| CCc1nccn1CCCNC(=O)c1cnn(-c2ccccc2OC)c1 | -1.45 |
| Cn1cnnc1C1CCCN(C(=O)c2cc3ccccc3[nH]2)C1 (stereo unspecified) | -8.11 |
| COc1cc(C(=O)Nc2nc(C)no2)ccc1OC1CCCC1 | 29.7 |
| Cc1cnn(CC2CCCN2Cc2cc(=O)n3cccc(C)c3n2)c1 (stereo unspecified) | 42.9 |
| CO[C@H]1CNC[C@@H]1NC(=O)c1cc(C)nc2ccc(C)cc12 | -100 |
| Cc1cc(Cl)ccc1NCc1ccc(C(=O)N(C)C)[nH]1 | 3.03 |
| COc1ncc(CN2CCCC2c2[nH]ncc2C(=O)N(C)C)cn1 (stereo unspecified) | 3.48 |
| COCCNC(=O)[C@@H]1CN(Cc2sccc2C)C[C@H]2OCC[C@H]21 | 16.8 |
| Cc1cccc(CN2CCC(c3nnsc3S(C)(=O)=O)CC2)n1 | 30.8 |
| C[C@H]1C[C@H]2CN(C(=O)c3ccncn3)CC[C@@H]2O1 | 35.8 |
| Cc1nnc2n1CCN(C(=O)c1ccnc(N(C)C)c1)C2 | 21.6 |
| COCCN1CC2(CCCN(Cc3cc(=O)c(OC)co3)C2)CCC1=O (stereo unspecified) | 23.9 |
| CCc1ccc(C2COCCN2C(=O)Nc2cc(C)on2)o1 (stereo unspecified) | -107 |
| CCn1cc(CNC(=O)CCn2ncc3c(Cl)cccc32)cn1 | 54.9 |
| O=C(CCc1nnc(-c2ccccc2)o1)N1CCCC1c1ccc[nH]1 (stereo unspecified) | -14.9 |
| CCCS(=O)(=O)CCN1CCN(c2cc(F)ccc2F)CC1 | 25.2 |

| Structure (SMILES) | INHIBITION [%] |
| --- | --- |
| Cn1cnc2c1CCN(Cc1nc(Cc3ccccc3)no1)C2 | 52.7 |
| CN1CC(C(=O)NCc2cccnc2OCc2ccccc2)CC1=O (stereo unspecified) | 55.1 |
| Cc1oc(-c2nc(C#N)c(NC(C)C)o2)cc1S(=O)(=O)N1CCCC1 | 34.6 |
| COc1cccc(-c2noc(C3CCN(CC4CCCCC4)C3)n2)c1 (stereo unspecified) | 67.9 |
| O=C(CNc1cc(-n2cnnn2)ccc1F)NCc1ccccc1 | 53.4 |
| CCn1cc(NS(=O)(=O)c2ccc(Br)s2)c(C(N)=O)n1 | 61.6 |
| Cc1ccc(C(=O)N2CC[C@H]3[C@H]2CCN3CC2CCOCC2)cc1F | 67.2 |
| Cc1nnc2ccc(N3CCN(Cc4nccn4C)CC3)nn12 | 43.4 |
| CN(C)C(C(=O)N1CCCC1)c1ccccc1F (stereo unspecified) | 29.7 |
| Cc1noc(C)c1CNC1CCN(c2ccccc2OC(F)F)C1 (stereo unspecified) | 67.4 |
| Cc1cc(C)c2c(OCC(=O)N(C)CC(=O)NC(C)C)nn(C)c2n1 | -0.275 |
| Cc1csc2c(C3CCCN(C(=O)CCn4ccnc4)C3)nc(C)n12 (stereo unspecified) | 57.3 |
| c1nc2c(c(C3CC3)n1)CCN(Cc1ccc3c(c1)OCO3)CC2 | 21.8 |
| Cc1cc(C)nc(N2CCC(C(=O)Nc3ncc[nH]3)CC2)n1 | 47.9 |
| CCCNC(=O)Nc1ccc2c(c1)N(S(=O)(=O)CC)CC2 | 36.3 |
| COCCNS(=O)(=O)c1ccc(CNc2ncccc2C#N)cc1 | 48.4 |
| COCCC1CCN(CC(C)n2cnc3ccccc32)CC1 (stereo unspecified) | -3.47 |
| OC1(CN2CCOC(Cn3cccn3)C2)CCCCC1 (stereo unspecified) | -37.7 |
